Measurements as given in PubChem BioAssay (NCI).
Compounds without any hit were thinned out: in the full panel of roughly 79,000, 15% have a hit. Active and inactive are the calls of the source. No stated cut-off is given here; in the data, active means growth inhibition above about 70%; inactive means the rest.

Experiments:
[1] = NCI Yeast Anticancer Drug Screen. Data for the rad52 strain (AID 147);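 further: 0% = growth of vehicle-treated control cultures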; details: S. cerevisiae rad52 mutant growth inhibition, hits give high values
Outline: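 Genetically altered yeast (DNA damage repair defect) treated with compound; inhibition calculated relative to vehicle.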

[2] = NCI Yeast Anticancer Drug Screen. Data for the rad50EPP+ strain (AID 151);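 further: 0% = growth of vehicle-treated control cultures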; details: S. cerevisiae rad50 mutant strain, hits give high values
Outline: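 Strain rad50EPP+; compound exposure; % growth inhibition vs vehicle.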

[3] = NCI Yeast Anticancer Drug Screen. Data for the rad50 strain (AID 155);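 further: 0% = growth of vehicle-only cultures of the same strain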; details: S. cerevisiae rad50 strain growth inhibition, hits give high values
Outline: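 Yeast carrying a defined DNA repair defect were exposed to test compounds, and growth was compared with vehicle-treated controls to give percent inhibition.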

[4] = NCI Yeast Anticancer Drug Screen. Data for the mec2-1 strain (AID 157); details: S. cerevisiae mec2-1 strain, hits give high values
Outline: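 Cells of the genetically defined mec2-1 yeast strain are incubated with test compound. Inhibition of growth is calculated against vehicle-treated controls.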

[5] = NCI Yeast Anticancer Drug Screen. Data for the rad14 strain (AID 159);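 further: 0% = growth of vehicle-treated control cultures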; details: S. cerevisiae rad14 strain growth inhibition, hits give high values
Outline: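 Yeast cells carrying a defined DNA-repair defect were exposed to compounds, and growth inhibition was calculated relative to vehicle-treated control cultures.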

[6] = NCI Yeast Anticancer Drug Screen. Data for the sgs1 mgt1 strain (AID 161);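 further: 0% = growth of cultures given vehicle only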; details: S. cerevisiae sgs1 mgt1 strain, hits give high values
Outline: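 Test agents were incubated with a DNA-repair-mutant yeast strain. Growth was then read and compared against vehicle-treated controls.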

[7] = NCI Yeast Anticancer Drug Screen. Data for the CLN2oe strain (AID 163);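 further: 0% = growth of vehicle-only control cultures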; details: S. cerevisiae CLN2oe strain, hits give high values
Outline: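 Strain altered in cell-cycle control, incubated with compound; growth compared to solvent-treated controls.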

[8] = NCI Yeast Anticancer Drug Screen. Data for the cln2 rad14 strain (AID 165);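 further: 0% = growth equal to vehicle treated cultures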; details: S. cerevisiae cln2 rad14 strain, hits give high values
Outline: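 The screen exposed genetically defined yeast (cln2 rad14) to test compounds and scored growth inhibition relative to vehicle-treated controls.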

[9] = NCI Yeast Anticancer Drug Screen. Data for the bub3 strain (AID 167); details: S. cerevisiae bub3 mutant strain, hits give high values
Outline: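 Compounds were applied to a genetically altered yeast strain carrying a cell-cycle control defect. Growth inhibition was scored against vehicle-treated controls.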

[10] = NCI Yeast Anticancer Drug Screen. Data for the wt2 strain (AID 169);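 further: 0% = growth of vehicle-treated yeast cultures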; details: S. cerevisiae wt2 strain growth inhibition, hits give high values
Outline: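 Steps: yeast strain treated with compound; growth recorded; inhibition calculated relative to cultures given vehicle alone.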

[11] = NCI Yeast Anticancer Drug Screen. Data for the mlh1 strain (AID 171);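 further: 0% = growth of vehicle-treated control cultures of the same strain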; details: S. cerevisiae mlh1 strain growth inhibition, hits give high values
Outline: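 Yeast screen: mutant strain plus compound, growth scored against vehicle control wells.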

[12] = NCI Yeast Anticancer Drug Screen. Data for the sgs1 strain (AID 173);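 further: 0% = growth of vehicle-only control cultures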; details: S. cerevisiae sgs1 mutant, hits give high values
Outline: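 Inhibition of yeast growth served as the measure. The mutant strain was treated with each compound, and growth was normalised to cultures receiving vehicle alone.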

[13] = NCI Yeast Anticancer Drug Screen. Data for the rad18 strain (AID 177); details: S. cerevisiae rad18 mutant growth inhibition, hits give high values
Outline: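 Inhibition values reflect reduced yeast growth compared with vehicle-treated controls, using a strain engineered with a DNA damage repair defect.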

[14] = NCI Yeast Anticancer Drug Screen. Data for the wt1 strain (AID 149);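 further: 0% = growth of vehicle-treated wt1 cultures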; details: S. cerevisiae wt1 strain (SPY 50644) growth inhibition, hits give high values
Outline: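 Yeast wt1 strain exposed to compounds; growth inhibition measured relative to vehicle-treated controls.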

[15] = NCI Yeast Anticancer Drug Screen. Data for the mlh1 rad18 strain (AID 175); details: S. cerevisiae mlh1 rad18 strain growth inhibition, hits give high values
Outline: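 Compound-treated yeast growth, normalised to vehicle controls. Strain bears defined DNA repair mutations.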

[16] = at 5.0 µM (retest, dose inferred, filed as 0.5)
[17] = at 50.0 µM (retest, dose inferred, filed as 5.0)

Measured: growth inhibition

C/C(=N\NC(=S)NC1CCCC1)c1ccccn1
inactive: [1]; at 1.2 µM -5% | [2]; at 1.2 µM -6% | [2]; at 3.7 µM 14% | [3]; at 1.2 µM -5% | [3]; [16] 23% | [4]; at 1.2 µM 2% | [4]; [16] 33% | [5]; at 1.2 µM -9% | [6]; [16] 13% | [7]; at 1.2 µM -6% | [8]; [16] 41% | [9]; at 1.2 µM -5% | [9]; at 3.7 µM 64% | [9]; [16] 9% | [10]; at 1.2 µM -3% | [11]; at 1.2 µM -3% | [12]; at 1.2 µM 0% | [13]; at 1.2 µM -5%
active: [1]; at 3.7 µM 78% | [1]; at 11.0 µM 99% | [1]; at 33.0 µM 99% | [1]; at 100.0 µM 99% | [2]; at 11.0 µM 90% | [2]; at 33.0 µM 98% | [2]; at 100.0 µM 97% | [3]; at 3.7 µM 77% | [3]; at 11.0 µM 98% | [3]; at 33.0 µM 99% | [3]; [17] 99% | [3]; at 50.0 µM 79.2% | [3]; at 100.0 µM 98% | [4]; at 3.7 µM 77% | [4]; at 11.0 µM 99% | [4]; at 33.0 µM 99% | [4]; [17] 97% | [4]; at 50.0 µM 86% | [4]; at 100.0 µM 99% | [5]; at 3.7 µM 87% | [5]; at 11.0 µM 99% | [5]; at 33.0 µM 99% | [5]; at 100.0 µM 99% | [6]; [17] 99% | [6]; at 50.0 µM 92% | [7]; at 3.7 µM 84% | [7]; at 11.0 µM 99% | [7]; at 33.0 µM 99% | [7]; at 100.0 µM 99% | [8]; [17] 100% | [8]; at 50.0 µM 90.3% | [9]; at 11.0 µM 99% | [9]; at 33.0 µM 99% | [9]; [17] 98% | [9]; at 50.0 µM 91% | [9]; at 100.0 µM 99% | [10]; at 3.7 µM 71% | [10]; at 11.0 µM 99% | [10]; at 33.0 µM 99% | [10]; at 100.0 µM 99% | [11]; at 3.7 µM 71% | [11]; at 11.0 µM 98% | [11]; at 33.0 µM 98% | [11]; at 100.0 µM 98% | [12]; at 3.7 µM 79% | [12]; at 11.0 µM 99% | [12]; at 33.0 µM 99% | [12]; at 100.0 µM 99% | [13]; at 3.7 µM 79% | [13]; at 11.0 µM 98% | [13]; at 33.0 µM 99% | [13]; at 100.0 µM 95%

COc1ccc(N2C(=O)CC(Cl)C2=O)cc1 (stereo unspecified)
active: [14]; at 33.0 µM 70% | [14]; at 100.0 µM 100% | [2]; at 100.0 µM 99% | [3]; at 33.0 µM 79% | [3]; [17] 96% | [3]; at 50.0 µM 99.2% | [3]; at 100.0 µM 99% | [4]; at 50.0 µM 99.5% | [4]; at 100.0 µM 100% | [5]; at 33.0 µM 98% | [5]; at 100.0 µM 100% | [6]; at 50.0 µM 95.5% | [7]; at 100.0 µM 78% | [8]; at 50.0 µM 97% | [9]; at 33.0 µM 92% | [9]; at 50.0 µM 97.9% | [9]; at 100.0 µM 100% | [11]; at 100.0 µM 100% | [12]; at 33.0 µM 93% | [12]; at 100.0 µM 99% | [15]; at 50.0 µM 97.1% | [13]; at 100.0 µM 99%
inactive: [14]; at 1.2 µM -1% | [14]; at 3.7 µM 10% | [14]; at 11.0 µM 16% | [2]; at 1.2 µM -9% | [2]; at 3.7 µM -18% | [2]; at 11.0 µM 22% | [2]; at 33.0 µM 66% | [3]; at 1.2 µM -16% | [3]; at 3.7 µM -11% | [3]; [16] -128% | [3]; at 11.0 µM 15% | [4]; at 1.2 µM -7% | [4]; at 3.7 µM -5% | [4]; [16] -44% | [4]; at 11.0 µM -6% | [4]; at 33.0 µM 64% | [4]; [17] 36% | [5]; at 1.2 µM -6% | [5]; at 3.7 µM 1% | [5]; at 11.0 µM 13% | [6]; [16] -56% | [6]; [17] 59% | [7]; at 1.2 µM -12% | [7]; at 3.7 µM -12% | [7]; at 11.0 µM -12% | [7]; at 33.0 µM 0% | [8]; [16] -60% | [8]; [17] 8% | [9]; at 1.2 µM -15% | [9]; at 3.7 µM -8% | [9]; [16] -75% | [9]; at 11.0 µM 1% | [9]; [17] 69% | [11]; at 1.2 µM -14% | [11]; at 3.7 µM -10% | [11]; at 11.0 µM -10% | [11]; at 33.0 µM 40% | [12]; at 1.2 µM -3% | [12]; at 3.7 µM 0% | [12]; at 11.0 µM 24% | [15]; [16] -137% | [15]; [17] 32% | [13]; at 1.2 µM -12% | [13]; at 3.7 µM -10% | [13]; at 11.0 µM 1% | [13]; at 33.0 µM 38%

COC(=O)c1oc([N+](=O)[O-])c(Cl)c1Cl
inactive: [1]; at 3.7 µM 66% | [3]; [16] 21% | [4]; [16] 35% | [6]; [16] 36% | [7]; at 3.7 µM 45% | [8]; [16] 10% | [9]; at 3.7 µM 41% | [9]; [16] 47% | [9]; at 11.0 µM 34% | [10]; at 1.2 µM 64% | [10]; at 3.7 µM 51% | [11]; at 3.7 µM 62% | [12]; at 3.7 µM 57% | [15]; [16] 58%
active: [1]; at 1.2 µM 78% | [1]; at 11.0 µM 71% | [1]; at 33.0 µM 95% | [1]; at 100.0 µM 99% | [2]; at 1.2 µM 95% | [2]; at 3.7 µM 93% | [2]; at 11.0 µM 93% | [2]; at 33.0 µM 98% | [2]; at 100.0 µM 98% | [3]; at 1.2 µM 95% | [3]; at 3.7 µM 79% | [3]; at 11.0 µM 86% | [3]; at 33.0 µM 96% | [3]; [17] 99% | [3]; at 50.0 µM 97% | [3]; at 100.0 µM 98% | [4]; at 1.2 µM 94% | [4]; at 3.7 µM 70% | [4]; at 11.0 µM 73% | [4]; at 33.0 µM 99% | [4]; [17] 100% | [4]; at 50.0 µM 99.7% | [4]; at 100.0 µM 99% | [5]; at 1.2 µM 99% | [5]; at 3.7 µM 71% | [5]; at 11.0 µM 90% | [5]; at 33.0 µM 99% | [5]; at 100.0 µM 99% | [6]; [17] 99% | [6]; at 50.0 µM 99% | [7]; at 1.2 µM 98% | [7]; at 11.0 µM 79% | [7]; at 33.0 µM 92% | [7]; at 100.0 µM 99% | [8]; [17] 99% | [8]; at 50.0 µM 98.5% | [9]; at 1.2 µM 71% | [9]; at 33.0 µM 97% | [9]; [17] 100% | [9]; at 50.0 µM 99.2% | [9]; at 100.0 µM 98% | [10]; at 11.0 µM 74% | [10]; at 33.0 µM 99% | [10]; at 100.0 µM 99% | [11]; at 1.2 µM 77% | [11]; at 11.0 µM 78% | [11]; at 33.0 µM 99% | [11]; at 100.0 µM 99% | [12]; at 1.2 µM 82% | [12]; at 11.0 µM 78% | [12]; at 33.0 µM 96% | [12]; at 100.0 µM 96% | [15]; [17] 99% | [15]; at 50.0 µM 99.5% | [13]; at 1.2 µM 93% | [13]; at 3.7 µM 92% | [13]; at 11.0 µM 89% | [13]; at 33.0 µM 98% | [13]; at 100.0 µM 99%
